PubChem BioAssay (NCATS)
Several values for one entry are separate records, joined by “and”; a condition that tells them apart may be missing. Identical values can stand only once. Inconclusive results are not listed. Where a call stands in place of a potency, no number is given. Activity calls are given as the source filed them. Calls follow the shape of the dose curve; as a rule, active = well fitted curve in the direction sought with a large enough effect; inconclusive = small, poorly fitted or top-dose-only effect, or another doubt; inactive = no such curve, though single readings can be large; an effect the other way counts as inactive or inconclusive. Starred links: 1 amine or outer side, 2 acyl side, 3 side chain; linkers in the order of their positions; H or OH if unused. Positions of bridges follow the written chain, without caps; N, C: chain ends. Non-standard residues stand in square brackets, D forms with d. Residues, ends and D or L forms follow the SMILES beside them. Chains are numbered I, II in the order given. Actinocin(9to1) = Cc1c2oc3c(C)ccc(C(=O)[*:1])c3nc-2c(C(=O)[*:2])c(N)c1=O; NMeV = CN[CH](C(=O)O)C(C)C; Sar = CNCC(=O)O

Experiments:
[1] = qHTS Screen of the MIPE 4.0 Collection Against Ewings Sarcoma (TC32) (AID 1259256); also: nearly all actives have a fitted effect of over 45% in size
In short: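 Here, cells in 5% FBS RPMI were exposed for two days (48 h) to compound dilutions added four hours after plating. ATP-based CellTiter-Glo luminescence measured viability, normalized to vehicle and no-cell blanks.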

[2] = P-glycoprotein substrates identified in KB-8-5-11 adenocarcinoma cell line, qHTS therapeutic library screen (AID 1346987); also: nearly all actives have a fitted effect of over 65% in size
In short: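 P-gp-mediated resistance screen: KB-8-5-11 cells treated 72 h with compounds in dose-response. CellTiter-Glo viability.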

[3] = NS1 protein of Zika virus - qHTS assay to identify small molecule inhibitors in human HEK 293 cells (AID 1347053); also: nearly all actives have a fitted effect of over 55% in size
In short: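 HEK 293 cells pretreated with compound for 1 h, then infected with ZIKV MR766 (MOI 0.5) for 24 h at 37 C. NS1 detected by TR-FRET with two anti-NS1 antibodies; normalized to uninfected (0%) and infected (100%) wells.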

[4] = qHTS of pediatric cancer cell lines to identify multiple opportunities for drug repurposing: Primary screen for TC32 cells (AID 1347089); also: nearly all actives have a fitted effect of over 60% in size
In short: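 A viability screen of TC32 cells was run over 48 h, with primary MIPE doses spanning 0.78 nM–46 µM and NPC doses 0.59 nM–46 µM. ATP luminescence (CellTiter-Glo) served as the read-out.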

[5] = qHTS of pediatric cancer cell lines to identify multiple opportunities for drug repurposing: Primary screen for DAOY cells (AID 1347090); also: nearly all actives have a fitted effect of over 55% in size
In short: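 Eight- or eleven-point concentration series, 48 h treatment at 37 degrees C in growth media; readout CellTiter-Glo luminescence. Potency and efficacy were taken from the concentration-response curves.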
Potency is read from the fitted curve at half-maximal effect.

| Compound | Potency [1] | Potency [2] | Potency [3] | Potency [4] | Potency [5] |
| --- | --- | --- | --- | --- | --- |
| Cc1c2oc3c(C)ccc(C(=O)NC4C(=O)NC(C(C)C)C(=O)N5CCCC5C(=O)N(C)CC(=O)N(C)C(C(C)C)C(=O)OC4C)c3nc-2c(C(=O)NC2C(=O)NC(C(C)C)C(=O)N3CCCC3C(=O)N(C)CC(=O)N(C)C(C(C)C)C(=O)OC2C)c(N)c1=O (centres undefined) (I: TVP[Sar][NMeV] / II: TVP[Sar][NMeV]; ester I:1-I:C, II:1-II:C; linker I:N-II:N via Actinocin(9to1); configuration not given here) | inactive | 0.187 µM (active) | 7.43 µM (active) | 0.523 µM (active) |  |
| CN1C(C(=O)Nc2ccccn2)=C(O)c2sc(Cl)cc2S1(=O)=O | 5.26 µM (active) | inactive | inactive | inactive |  |
| CCn1c(=O)c2c(nc(C=Cc3ccc(OC)c(OC)c3)n2C)n(CC)c1=O | inactive | inactive | inactive | inactive | inactive |
| C[C@H](CCC(=O)O)[C@H]1CC[C@H]2[C@@H]3[C@H](O)C[C@@H]4C[C@H](O)CC[C@]4(C)[C@@H]3CC[C@]12C | inactive | inactive | inactive | inactive |  |
| CNC(=O)c1cccc(-c2ccc3c(N4CCOC[C@H]4C)nc(N4CCOC[C@H]4C)nc3n2)c1 | 0.059 µM (active) | 0.0662 µM (active) | inactive | 0.523 µM (active) |  |
| Oc1cc2c(cc1O)C1c3ccc(O)c(O)c3OCC1(O)C2 (centres undefined) | inactive | inactive | inactive | inactive | inactive |
| C[C@](Cc1c[nH]c2ccccc12)(NC(=O)OC1C2CC3CC(C2)CC1C3)C(=O)NC[C@H](NC(=O)CCC(=O)O)c1ccccc1 (some centres undefined) | inactive | inactive | inactive | inactive | inactive |
| C[C@H](NCc1ccc2c(c1)nc(NC(=O)c1ccc(-c3cn[nH]c3)s1)n2CCc1ccccc1)C(C)(C)C | 2.96 µM (active) | 2.35 µM (active) | 8.33 µM (active) | 9.3 µM (active) |  |
| CN(C)c1ccc(C(=O)NCCCCCCC(=O)NO)cc1 | 0.296 µM (active) | 3.72 µM (active) | inactive | 2.62 µM (active) | 2.35 µM (active) |
| CC(C)(N)c1ccc(-c2nc3ccccc3nc2-c2ccccc2)cc1 | 23.5 µM (active) | 418 nM (active) and 23.1 µM (active) | 18.7 µM (active) | inactive |  |
| COc1cc(OC)c(NC(=O)Nc2cc(C)on2)cc1Cl | inactive | inactive | inactive | inactive | inactive |
| NC[C@H]1O[C@H](O[C@H]2[C@@H](O)[C@@H](O[C@H]3O[C@H](CO)[C@@H](O)[C@H](N)[C@@H]3O)[C@H](N)C[C@@H]2N)[C@H](N)C[C@H]1O | inactive | inactive | inactive | inactive | inactive |
| COC(=O)C=CC(=O)OC | 14.8 µM (active) | inactive | inactive | inactive | 1.87 µM (active) |
| C[C@@]12C(=O)OC(=O)[C@@]1(C)C1CCC2O1 | 2.64 µM (active) | 5.26 µM (active) | 3.72 µM (active) | 13.1 µM (active) | 2.96 µM (active) |
| C[C@H](NC(=O)[C@@H](O)c1cc(F)cc(F)c1)C(=O)N[C@@H]1C(=O)N(C)c2ccccc2-c2ccccc21 | inactive | inactive | inactive | inactive |  |
| CCS(=O)(=O)Nc1ccc2[nH]c(O)c(C(=Nc3ccc(CN4CCCCC4)cc3)c3ccccc3)c2c1 | 0.0833 µM (active) | inactive | 18.7 µM (active) | 0.131 µM (active) | 7.43 µM (active) |
| O=C1c2cccc(O)c2C(=O)c2c(O)cc(CO)cc21 | inactive | inactive | inactive | inactive |  |
| COc1cc(C=CC(=O)CC(=O)C=Cc2ccc(O)c(OC)c2)ccc1O | 12.1 µM (active) | 48.1 µM (active) | 19.1 µM (active) | 33.9 µM (active) |  |
| OCC(O)C(O)C(O)CO (centres undefined) | inactive | inactive | inactive | inactive | inactive |
| C[C@H]1C[C@H]2[C@@H]3CCC4=CC(=O)C=C[C@]4(C)[C@@H]3C(=O)C[C@]2(C)[C@@]1(O)C(=O)CO | inactive | inactive | inactive | inactive | inactive |
| CCc1nc(-c2cccc(C)c2)c(-c2ccnc(NC(=O)c3ccccc3)c2)s1 | 20.9 µM (active) | 20.9 µM (active) | 10.5 µM (active) | inactive |  |
| C[C@H]1COc2c(N3CCN(C)CC3)c(F)cc3c(=O)c(C(=O)O)cn1c23 | inactive | inactive | inactive | inactive |  |
